Source: PubChem BioAssay (Tox21)
Results filed as inconclusive are left out. A call without a number means that no potency is given here. Active and inactive are the calls of the source. Calls follow the shape of the dose curve; as a rule, active = well fitted cell-killing curve with a large enough effect in the repeat runs; inconclusive = weak or mixed curves, or effect the other way; inactive = flat fitted curve, though single readings scatter.

Assay: qHTS RealTime-Glo MT Cell Viability Assay in HEK293 cells - 8 hour (AID 1224887); also: nearly all actives have a fitted effect of over 50% in size; as to activity change, negative = cytotoxicity: top concentration of the series differs between compounds
Conditions: RealTime-Glo luminescence; series mostly up to 76.8 µM
Source text: U.S. Tox21 Program National Center for Advancing Translational Sciences [NCATS] NIH Chemical Genomics Center [NCGC] U.S. Environmental Protection Agency [EPA] National Institutes of Environmental Health Sciences [NIEHS] National Toxicology Program [NTP] U.S. Food and Drug Administration [FDA] Tox21 Assay Overview: Measure of cell viability is critical in the cell-base assay. Analysis of cell viability is necessary for the characterization of cell responses to cytotoxic drugs and environmental stress. A RealTime-Glo MT Cell Viability Assay to monitor cell viability in real time of continues cell culture during 40 hours of compound treatment was used to screen Tox21 10K library compounds in Hek293 cells. The RealTime-Glo MT Cell Viability Assay is a nonlytic, homogeneous, bioluminescent method to measure cell viability in real time using a simple, plate-based method. The assay involves adding NanoLuc luciferase and a cell-permeant prosubstrate to cells in culture. Viable cells reduce the proprietary prosubstrate to generate a substrate for NanoLuc luciferase. This substrate diffuses from cells into the surrounding culture medium, where it is rapidly used by the NanoLuc Enzyme to produce a luminescent signal. The signal correlates with the number of viable cells, making the assay well suited for cytotoxicity studies.
Tox21 Assay Protocol Summary: The mixture of Hek293 cell suspension and reagents were dispensed at 600cells/6 ul/well in 1536-well tissue culture treated black solid bottom plates using a Multidrop dispenser. After the assay plates were incubated at a 37 C/5% CO2 incubator for 5 hours, 23 nL of compounds dissolved in DMSO, positive and negative controls was transferred to the assay plate by a pintool work station. The plates were incubated at 37 C for 40 hours. The luminescence intensity were measured at 0h, 8h, 16h, 24h, 32h and 40h time points using ViewLux plate reader during compound treatment.
Potency is read from the fitted curve at half-maximal effect.

Row | SMILES | Potency | activity change, negative = cytotoxicity
1 | CC(=O)[C@H]1CC[C@H]2[C@@H]3CCC4=CC(=O)CC[C@]4(C)[C@H]3CC[C@]12C | 13.7 µM (active) | –
2 | CN1CCC[C@@H]1CCO[C@](C)(c1ccccc1)c1ccc(Cl)cc1 | inactive | –
3 | COc1c(C)c2c(c(O)c1C/C=C(\C)CCC(=O)OCCN1CCOCC1)C(=O)OC2 | inactive | –
4 | CCN(CC)c1ccc2c(-c3ccc(S(=O)(=O)O)cc3S(=O)(=O)[O-])c3ccc(=[N+](CC)CC)cc-3oc2c1 | inactive | –
5 | CC(C)=CCNc1ncnc2c1ncn2[C@@H]1O[C@H](CO)[C@@H](O)[C@H]1O | inactive | –
6 | CCCc1ccc(OCC(=O)N2CCN(C(=O)COc3ccc(CCC)cc3OC)CC2)c(OC)c1 | 9.52 µM (active) | –
7 | CC1=CCC(=C(C)C)CC1 | inactive | –
8 | CCCCCCC1CCCC(=O)O1 (stereo not given) | inactive | –
9 | O=C(O)Cc1ccccc1Nc1c(Cl)cccc1Cl | inactive | –
10 | O=[N+]([O-])c1cccc(C(F)(F)F)c1 | inactive | –
11 | Fc1ccc(C(c2ccc(F)cc2)N2CCNCC2)cc1 | inactive | –
12 | Cc1cc(C)c(/C=C2\C(=O)Nc3ccccc32)[nH]1 | inactive | –
13 | C=CC(=O)OCCOC(=O)C=C | inactive | –
14 | C#Cc1ccc(-c2ccccc2F)cc1 | inactive | –
15 | Cc1cc(=O)oc2cc(O)cc(O)c12 | inactive | –
16 | COc1cccc(OC)c1C(=O)O | inactive | –
17 | C=CC(C)(CCC=C(C)C)OC=O (stereo not given) | inactive | –
18 | Cc1c(F)c(N2CCNC(C)C2)cc2c1c(=O)c(C(=O)O)cn2C1CC1 (stereo not given) | inactive | –
19 | O=C(O)[C@H](O)[C@@H](O)[C@H](O[C@@H]1O[C@H](CO)[C@H](O)[C@H](O)[C@H]1O)[C@H](O)CO | inactive | –
20 | CCC(CC)C(C)CCOC(C)=O (stereo not given) | inactive | –

Row | SMILES | Potency | activity change, negative = cytotoxicity
21 | CCCC(=O)OCOC(=O)C1=C(C)NC(C)=C(C(=O)OC)C1c1cccc(Cl)c1Cl (stereo not given) | inactive | –
22 | Cc1ccc(N/N=c2\c(=O)cc/c(=N\Nc3ccc(S(=O)(=O)O)cc3)c2=O)c(C)c1 | inactive | –
23 | S=C([S-])NCCNC(=S)[S-].S=C([S-])NCCNC(=S)[S-].[Mn+2].[Zn+2] | inactive | –
24 | OC12N=C(c3ccccc3)SC1Cc1cc(Cl)ccc12 (stereo not given) | inactive | –
25 | OC1CCC(C2CCCCC2)CC1 (stereo not given) | inactive | –
26 | COc1cc(C)ccc1O | inactive | –
27 | C[C@@H](O)[C@H](N)C(=O)O | – | -0.878% [at 15.8 µM] (inactive)
28 | CCCCC/C=C\C/C=C\CCCCCCCC(=O)O | inactive | –
29 | CC(=O)CC(=O)Nc1ccc(S(=O)(=O)O)cc1 | inactive | –
30 | CCCC1CCC(=O)CC1 | inactive | –
31 | OC1CCCc2ccccc21 (stereo not given) | inactive | –
32 | CCN(CC)C(=O)c1cc(S(=O)(=O)Cc2ccccc2)c(N2CCC(c3ccccc3)CC2)cc1N(CC)CCN(C)C | 17.2 µM (active) | –
33 | O=[N+]([O-])c1ccc(O)cc1C(F)(F)F | inactive | –
34 | CN1CCN2c3ccccc3Cc3ccccc3C2C1 (stereo not given) | inactive | –
35 | O=C(O)c1cc(N=Nc2ccc([N+](=O)[O-])cc2)ccc1O | inactive | –
36 | CC(N=C(NC#N)Nc1ccncc1)C(C)(C)C (stereo not given) | inactive | –
37 | CCCNCCC | inactive | –
38 | CCOC(=O)NNc1ccc(N(CC)CC(C)O)nn1 (stereo not given) | inactive | –
39 | CCc1oc2ccccc2c1C(=O)c1cc(I)c(O)c(I)c1 | inactive | –
40 | COc1ccc(-c2coc3cc(O)ccc3c2=O)cc1 | inactive | –
